Laboratory results: PubChem BioAssay AID2315 (National Center for Advancing Translational Sciences (NCATS), 2010)
Out of some 290,000 compounds screened, about 27,000 (9.3%) were called active. Only a selection was taken, and actives are over-represented in it overall. Unmarked numbers belong to inactive results. Rule as the data show it: active = inhibition mostly above about 28% (no sharp cut-off); inactive = mostly below about 43%.

Experiment: A qHTS for Small Molecule Inhibitors of Shiga Toxin; also: 0% is about no effect
Settings: Vero cells, Shiga toxin protein synthesis inhibition reporter; at 38.7 µM, stronger effect = higher value

Row | SMILES | inhibition
1 | O=C(CSc1ccc(-c2ccccc2)nn1)NCC1CCCO1 (stereo not given) | 20.8%
2 | N#C/C(=C(/O)COC(=O)COc1ccc(Cl)cc1)c1nc2ccccc2[nH]1 | -6.24%
3 | Cc1cc(C)cc(N(CC(=O)N2CC=C(c3ccccc3)CC2)S(=O)(=O)c2c(C)noc2C)c1 | -8.45%
4 | Cc1ccccc1NC(=O)Cn1cc(C(=O)C2CC2)c2ccccc21 | 14.9%
5 | CN(CCOc1ccccc1)C(=O)c1cc(COc2c(F)cccc2F)on1 | 28.4%
6 | Cc1ccccc1OCC(=O)Nc1nnc(S(=O)(=O)N2CCCC2)s1 | -10.5%
7 | CSc1ncccc1C(=O)NC1CCCCCC1 | 27.5%
8 | COc1cccc(C(C(=O)NC2CCCC2)N(C(=O)c2ccco2)c2cccc(C(C)=O)c2)c1OC (stereo not given) | -12.2%
9 | Cc1cccc2c1N(CCOc1ccccc1)C(=O)C2=O | -13.4%
10 | O=C(Nc1ncc([N+](=O)[O-])s1)C1COc2ccccc2O1 (stereo not given) | 93.4% (active)
11 | N#CCc1ccc(NC(=O)c2ccccc2C(=O)Nc2ccc(CC#N)cc2)cc1 | 57.5% (active)
12 | CC(=O)Nc1ccc(NS(=O)(=O)c2ccc3c(c2)NC(=O)CC(=O)N3)cc1 | -11.9%
13 | Cc1ccc(OC(=O)c2cc3ccccc3o2)cc1 | 27.5%
14 | CN(c1cccc(NC(=O)Nc2ccc(Cl)cc2)c1)S(C)(=O)=O | 66.3% (active)
15 | CS(=O)(=O)c1ccc2nc(NC(=O)C3C4C=CC(C4)C3C(=O)O)sc2c1 (stereo not given) | 14.8%
16 | O=C(O)CCCCCCCCc1cn(CN2C(=O)c3ccccc3C2=O)nn1 | -8.38%
17 | Cc1c(C(=O)OC(C)C)sc(NC(=O)c2cccnc2)c1C#N | 30.6%
18 | CC(C)C(=O)Nc1c2c(nn1-c1ccccc1)CSC2 | -0.685%
19 | Cc1nc(NC(=O)C2CCCCC2)sc1C | 61.6% (active)
20 | N#Cc1ccccc1S(=O)(=O)N1CCN(C(=O)c2cc(-c3ccccc3)nn2-c2ccccc2)CC1 | 15.4%
21 | CCc1ccnc(NC(=O)Nc2ccc(OCc3ccccc3)cc2)c1 | 17.6%
22 | Cn1nccc1C(=O)NC1CCCc2c1cnn2-c1ccc(F)cc1F (stereo not given) | 10.4%
23 | NC(=O)C1CCN(C(=O)/C(=C/c2ccco2)NC(=O)c2ccccc2)CC1 | -19%
24 | Cc1ccc(CNC(=O)CCN2C(=O)[C@@H]3Cc4ccccc4CN3C2=O)cc1 | 8.09%

Row | SMILES | inhibition
25 | Cc1cccc(N(C(=O)c2sc(C)nc2C)C(C(=O)NCC2CCCO2)c2ccccc2)c1 (stereo not given) | -10.3%
26 | COc1ccc(/C=C2\SC(=O)N(CCC(=O)NCCCn3ccnc3)C2=O)cc1 | 65.3% (active)
27 | COc1ccc(C2CC(c3ccccc3)=NN2C(=O)CSc2nccc(=O)[nH]2)cc1 (stereo not given) | 50.8% (active)
28 | O=C(NCCOCc1ccc(Cl)cc1)c1ncn[nH]1 | 10.4%
29 | COC(=O)N/N=C/c1ccc(-c2ccc(Cl)c(Cl)c2)o1 | 59.7% (active)
30 | COc1ccc(CN2CCCC(N3CCc4ccccc4C3)C2)c(O)c1 (stereo not given) | -7.05%
31 | CN(C)c1nc(Nc2ccc(Cl)c(Cl)c2)nc(N(C)C)n1 | -11.2%
32 | CCOc1ccccc1N1C(=O)CC(Sc2nccc(C)n2)C1=O (stereo not given) | 10.8%
33 | Cc1c(CCC(=O)O)c(=O)oc2c(C)c(OCc3ccccc3Cl)ccc12 | -3.03%
34 | COc1ccc2c(c1)C(NS(=O)(=O)OCC(Cl)(Cl)Cl)CCC2 (stereo not given) | -7.98%
35 | COc1cccc(Oc2ccc(N)cc2)c1 | 33.2% (active)
36 | Cc1sc2ncn(CC(=O)NCCCC(=O)NCc3ccc(F)cc3)c(=O)c2c1C | -6.98%
37 | NC(=O)Cc1ccc2sc(-c3ccccc3)nc2c1 | 79.9% (active)
38 | O=C(NCc1csc(-c2cccs2)n1)C1CC1 | 68.5% (active)
39 | NC(=O)C1CCN(C(=O)c2ccc3c(=O)n(Cc4cccc(Br)c4)c(=S)[nH]c3c2)CC1 | 0.712%
40 | O=C(NCCCN1CCOCC1)C1CCCN(S(=O)(=O)N2CCCCC2)C1 (stereo not given) | -9.17%
41 | O=C(O)Cc1ccc(NC(=O)Nc2cccc3ccccc23)cc1 | -1.4%
42 | OCCN1CCN(c2nnc(-c3ccccc3)c3ccccc23)CC1 | -4.9%
43 | Cc1ccc(S(=O)(=O)N(NC2=NS(=O)(=O)c3ccccc32)C(=O)c2ccccc2)cc1 | -6.05%
44 | Cc1ccc(S(=O)(=O)N(C)CC(=O)NCCc2c[nH]c3ccccc23)cc1 | -2.21%
45 | CCCCSc1nc2ccccc2[nH]1 | 79.8% (active)
46 | CCCCCCOc1ccc(OC(=O)c2cccnc2)cc1 | 37.9%
47 | Cc1cccc(-n2c(O)c(/C=N/N3CCOCC3)c(=O)[nH]c2=S)c1 | -12.5%
48 | COc1ccccc1C(=O)N1C(CC(=O)Nc2ccccc2C)C(=O)NC2CCCCC21 (stereo not given) | -1.4%

Row | SMILES | inhibition
49 | O=C(CNC(=O)c1cccnc1)N/N=C/c1cccnc1 | -13%
50 | CC(C)CC(CCc1ccccc1)OS(N)(=O)=O (stereo not given) | 7.41%
51 | COc1ccccc1CNC(=O)c1ccc(CS(=O)(=O)c2ccccc2)o1 | 2.09%
52 | Cc1ccc(C(C(=O)NCC2CCCO2)N(C(=O)c2snc(C(N)=O)c2N)c2ccc(C(C)C)cc2)o1 (stereo not given) | 3.97%
53 | Cc1c(NC(=O)c2c([N+](=O)[O-])cnn2C)c(=O)n(-c2ccccc2)n1C | -11.5%
54 | COc1ccc(NS(=O)(=O)c2ccc3oc(SCC(N)=O)nc3c2)cc1 | -13.2%
55 | COc1cccc(CNC(=O)C2CCCN(S(=O)(=O)N3CC(C)CC(C)C3)C2)c1 (stereo not given) | -1.73%
56 | COc1ccc(NC(=O)C2CCC(CNS(=O)(=O)c3csc(C(N)=O)c3)CC2)cc1OC (stereo not given) | -12.8%
57 | CCC(=O)N1c2ccc(S(=O)(=O)NCc3ccco3)cc2CC1C (stereo not given) | 12.8%
58 | O=C1/C(=C/c2cccs2)CCC1C1CCCC1 (stereo not given) | 136% (active)
59 | CCCCOc1ccc(CSC(=N)N)cc1[N+](=O)[O-] | -5.85%
60 | COc1ccc(C)cc1NC(=O)CNCc1cccs1 | -6.47%
61 | Cc1ccc(S(=O)(=O)N(CCCN(C)C)Cc2ccc3c(c2)OCO3)cc1 | 9.86%
62 | CN(CC(=O)Nc1c(Cl)cccc1Cl)C(=O)c1ccncc1 | -30.3%
63 | COc1ccc(C2CC(c3cccs3)=Nc3ccccc3S2)cc1OC (stereo not given) | 41.1% (active)
64 | CC(CCn1cccn1)NC(=O)CCc1nnc(CCc2ccccc2)o1 (stereo not given) | -10.4%
65 | CCCc1cc(=O)oc2c(C)c(OCC(=O)NCc3ccccn3)ccc12 | -5.37%
66 | Cn1ccnc1SCC(=O)Nc1ccc2c(c1)OCCO2 | 7.65%
67 | O=C(CN1CCN(c2ccc(Cl)cc2)CC1)c1ccccc1 | 12.6%
68 | N#Cc1cccc(CN2CCC(=O)N(CCO)CC2)c1 | 2.03%
69 | COc1ccc(NC(=O)Nc2cccc3cccnc23)cc1 | 79.2% (active)
70 | COc1ccc(/C=N/NC(=O)c2ccc3c(c2)OCCO3)c(OC)c1 | 45.8%
71 | Cc1cc(-c2nnc(CCC(=O)NC(c3ccccc3)c3ccccc3)o2)no1 | 35.4% (active)
72 | O=C(NC(=S)Nc1ccc(Cl)cc1Cl)C1CC1 | 97.9% (active)

Row | SMILES | inhibition
73 | CCOc1ccc(C(=O)Nc2ccc(S(=O)(=O)Nc3cc(C)on3)cc2)cc1 | -6.4%
74 | CCCc1ccc(-c2csc(NC(=O)Cc3cccs3)n2)cc1 | 13%
75 | C=C1CCN(Cc2ccc(OC)cc2)S(=O)(=O)c2ccccc21 | -5.84%
76 | COc1cc(C(=O)NCc2nnc(SCC(=O)c3ccc(Cl)cc3)o2)cc(OC)c1OC | -10.7%
77 | O=S(=O)(c1ccc(Br)cc1)c1nc(-c2ccccc2)oc1N1CCOCC1 | -6.09%
78 | COc1cccc(OC)c1C(=O)Nc1c(C(=O)N2CCN(c3ccccn3)CC2)oc2ccccc12 | 3.52%
79 | COc1cccc(CN(C)CC2CCCN(CCc3ccc(Cl)cc3)C2)c1OC (stereo not given) | -3.67%
80 | O=C(Cc1cccs1)Nc1ccc([N+](=O)[O-])cc1 | -6.19%
81 | N#Cc1c(-c2ccc(F)cc2)nc(-c2ccccc2)[nH]c1=O | -4.47%
82 | COc1ccc2nc(Nc3nc(-c4ccncc4)cs3)sc2c1 | 53%
83 | CCOC(=O)Nc1ccc(S(=O)(=O)N(C)C(C)C)cc1 | -22.3%
84 | Cc1noc(C)c1C(=O)NCCc1ccc(S(N)(=O)=O)cc1 | 10.5%
85 | O=C(CCC1CCCC1)N=C1SC2CS(=O)(=O)CC2N1Cc1ccccc1 (stereo not given) | 14.2%
86 | NS(=O)(=O)c1ccc(NC(=S)NC(=O)c2cccnc2)cc1 | -16%
87 | CCCCC(=O)Nc1nnc(S(=O)(=O)N(C)Cc2ccco2)s1 | 10.1%
88 | O=C(C1CCCO1)N1CCN(C(=S)Nc2cccc(Cl)c2)CC1 (stereo not given) | -2.49%
89 | Cc1cnc(C(=O)OCc2c(C)cc(C(C)(C)C)cc2C)cn1 | -2.67%
90 | COC(=O)CSc1ncnc2c1cnn2-c1ccc(C)cc1C | -5.7%
91 | Cc1cc(C(=O)NCCc2ccc(Cl)cc2)c(C)o1 | 87.4% (active)
92 | Cc1cccc(NC(=S)N2CCCC(c3nc4ccccc4[nH]3)C2)c1 (stereo not given) | -11.2%
93 | CNC[C@H](CC1CCCCC1)NC[C@H](NCCC1CCCC1)[C@H](C)O | -0.811%
94 | Fc1ccc(-c2ccc(CNCc3ccccn3)o2)cc1Cl | 2.57%
95 | Cc1cccc(C(=O)NNC(=O)CSc2nnc(C(C)C)n2C)c1 | -2.77%
